Compound activity (PubChem)
Pyk2 oligo antag = Pyk2 (human) oligomerization antagonism; Q14289; Q293 cells, Pyk2 FERM NanoBiT luminescence; hits give low values; z-score (the deposit names both 25 µM and 10 µM); actives 0.83% (n = 99,000); AID 1347419;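 active = Z-score of -3 or lower, scaled per plate to the spread of control and sample wells; inactive = z-score above -3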;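 note: negative z-score means lost luminescence so less FERM oligomerization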
CD11b adhes inh = inhibitors of human CD11b/CD18 binding to fibrinogen; P05107+P11215; actives 0.54% (n = 93,000); inhibition, % at 10 µM; AID 1497; K562 CD11b/CD18 adhesion to fibrinogen, ATPlite luminescence; Mn2+ added to activate the integrin;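 active = primary inhibition of 50% or more at 10 µM, then 40% or more on retest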
Mac1 fbg enh = CD11b/CD18-fibrinogen binding enhancement; K562 CD11b/CD18 adhesion to fibrinogen, ATPlite luminescence; activation, % at 10 µM; actives 0.07% (n = 93,000);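 active = 10 µM primary screen giving 50% or more activity, confirmed by 40% or more on retest at that dose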
Cav32 inh = human Cav3.2 channel inhibition, primary screen. Cav3.2-expressing cells, Fluo-4 calcium fluorescence FDSS; hits give low values. B-score at 10 µM. actives 4% (n = 100,000);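 active = single-dose well whose peak fluorescence ratio is a statistical outlier from its plate by either plate-standardised score or position-corrected B-score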
E coli RNAP = Escherichia coli RNA polymerase inhibition; P0A8V2; E. coli RNA polymerase, fluorescence transcription assay; inhibition, %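 (tested at 10 µM)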; actives 0.2% (n = 62,000); AID 559; in the data active = inhibition above about 20%;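 note: 0% = enzyme without compound and 100% = no enzyme blank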
* marks the source's active call; other numbers are inactive results; x = no result shown. This is a sample that favours compounds with a hit; in the whole collection about 4.2% have one here.

SMILES	Pyk2 oligo antag	CD11b adhes inh	Mac1 fbg enh	Cav32 inh	E coli RNAP
Cc1onc(-c2ccccc2Cl)c1C(=O)NCc1ccc2c(c1)cc(C)n2C	x	x	x	-5.97*	1.6
COC(=O)C[C@H]1c2cc(C(F)(F)F)ccc2S(=O)(=O)N1C(C)(C)C	x	x	x	-1.3	x
Cc1ccc(C)c(NC(=O)C2CCCN2/C=C/C(=O)C(F)(F)F)c1 (configuration not stated)	x	-22.2	-4.1	x	x
O=C(Nc1nc(-c2ccc(Cl)cc2)cs1)NC1CCCCC1	x	89.5	-6.6	x	x
COc1ccccc1NC(=O)N(Cc1ccco1)Cc1cc2c(C)ccc(C)c2[nH]c1=O	1.29	x	x	-6.03*	4.3
CCCOC(=O)C1=C(C)NC2=C(C(=O)C(C(=O)OC)C(C)C2)C1c1ccc(N(CC)CC)cc1 (configuration not stated)	-0.59	x	x	-7.28*	5.6
CC(/C=N/NC(=O)c1ccc(Br)cc1)=C\c1ccccc1	-0.27	7.2	8.8	-0.0115	x
CC(Oc1ccccc1)C(=O)N1CCC2(CC1)Oc1ccc(F)cc1C(=O)C21CC(c2ccccc2)=NO1 (configuration not stated)	x	x	x	-3.98*	x
CCCC(c1nnnn1Cc1ccc(OC)cc1)N1CCN(c2ccccc2OC)CC1 (configuration not stated)	-0.05	35.1	7.3	-5.14*	11.4
CS(=O)(=O)NCCSCc1c(Cl)cccc1Cl	-0.02	-8.8	-1.5	-0.649	x
CCOc1cccc(N(C(=O)Cc2cccs2)C(C(=O)NC2CCCCC2)c2cccn2C)c1 (configuration not stated)	-1.15	x	x	-4.1*	x
Cc1ccc(C)c(SCc2noc(C(=O)NCC3CCCO3)c2C(=O)O)c1 (configuration not stated)	x	x	x	0.824	x
O=C(CCn1c(=O)[nH]c2ccsc2c1=O)N1CCN(c2cccc(Cl)c2)CC1	0.39	3.9	-2.3	-5.91*	1.7
O=[N+]([O-])c1ccc(-c2nc(-c3cccs3)c(-c3cccs3)[nH]2)cc1	-4.17*	x	x	-3.5	x
CCOC(=O)CN1C(=O)C2Cc3ccccc3CN2C1=S (configuration not stated)	-0.84	-2.3	-1.1	-0.926	x
CCc1ccc2[nH]c(=O)c(CN(Cc3ccccc3OC)C(=O)Nc3ccccc3OC)cc2c1	-1.28	6.5	-0.9	-5.23*	x
O=C(Nc1ccc(Cc2ccncc2)cc1)c1ccc(Cl)c([N+](=O)[O-])c1	-0.23	x	x	-8.65*	x
CCCCN(CC)S(=O)(=O)c1ccc(C(=O)Nc2nnc(-c3cccs3)o2)cc1	x	16.1	-2.1	-4.81*	3.6
Cc1nn(Cc2ccccc2)c(C)c1NC(=O)c1noc2c1CCc1ccccc1-2	x	-0.6	3.1	-6.26*	x
Cn1c(=O)c2c(nc(NCc3ccc4c(c3)OCO4)n2Cc2ccccc2F)n(C)c1=O	-1.35	4.6	8.7	-0.867	14.1
CC(C)Oc1ccc(C(CC(=O)O)NC(=O)c2cccs2)cc1 (configuration not stated)	2	36.8	-3.0	0.527	x
COc1ccccc1-c1c(C(F)(F)F)oc2cc(OC(=O)c3ccc([N+](=O)[O-])cc3)ccc2c1=O	x	24.9	-0.8	x	x
COc1ccc(NC(=O)c2cc3c(-c4ccc(OC)c(OC)c4)nn(C)c3s2)cc1OC	-3.02*	-27.0	6.3	-0.234	x
CCN(CC)S(=O)(=O)c1ccc(C(=O)Nc2cccc(C)c2)cc1	-0.63	-0.1	-1.1	-1.58	x
COc1ccc(Cc2nc(C(=O)Nc3ccc(Cl)cc3)cs2)cc1	1.64	97.2	-8.5	0.257	x
SMILES	Pyk2 oligo antag	CD11b adhes inh	Mac1 fbg enh	Cav32 inh	E coli RNAP
CCN(CC)C(=O)c1sc(NC(=O)c2ccoc2C)c(C(=O)OC)c1C	-0.11	8.0	1.0	-0.56	2.5
COc1ccc(OCC(O)Cn2c(=N)n(Cc3ccccc3)c3ccccc32)cc1 (configuration not stated)	2.26	-9.6	-3.5	x	7.2
Cc1ccc(CC(=O)N2CCN(c3ccccn3)CC2)cc1	0.05	-10.4	-1.9	0.512	x
Cc1ccc(Cn2c(CN(C)Cc3ccccc3)nc3c2c(=O)n(C)c(=O)n3C)cc1	0.17	1.3	3.2	-5.23*	8.6
CCc1nnc(NC(=O)CC(CN(C)S(=O)(=O)c2ccccc2)c2ccccc2)s1 (configuration not stated)	x	-10.7	4.4	-6.88*	x
CCn1c(SCc2nc(-c3ccccc3)no2)nc2ccccc21	x	-6.7	-0.4	-3.4*	7.9
CC(C)n1nc(C(=O)OCn2nnc3ccccc3c2=O)c2ccccc2c1=O	x	-6.2	1.4	x	x
COC(=O)c1ccc(C2CC(=O)NC3=C2C(=O)CCC3)cc1 (configuration not stated)	-0.18	-7.2	-0.2	0.292	7.8
O=C(CCCSc1ccccc1)Nc1nc(-c2ccccn2)cs1	0	-23.6	-1.8	-6.34*	x
Cn1c(NCc2cc(Br)ccc2O)nc2ccccc21	-1.69	-1.3	-2.1	-0.795	2.8
CN1CCN(CC(=O)N2c3ccccc3C(C)(c3ccccc3)CC2(C)C)CC1 (configuration not stated)	0.94	x	x	-0.00764	2.6
CN(C)c1ccc(/C=C/c2ccc3ccccc3[n+]2C)cc1	x	79.1*	-6.7	x	x
COc1ccc(C2C3C(C)=NN=C3CC(C)(O)C2C(C)=O)cc1 (configuration not stated)	1.81	x	x	x	x
COc1ccc(C(c2nnnn2C(C)(C)C)N2CCN(c3nc4ccccc4s3)CC2)cc1 (configuration not stated)	-1.02	3.6	-3.0	-5.26*	3.9
CC(C(=O)N1c2ccccc2Sc2ccccc21)n1nnc(-c2cccs2)n1 (configuration not stated)	-2.05	15.4	1.4	-6.99*	6.1
COc1nc(OC)nc(N2CCC(C(=O)NCc3ccco3)CC2)n1	1.46	-15.5	6.0	0.991	3.5
Cc1ccc(-c2csc(NC(=O)c3cccc(N4C(=O)CCC4=O)c3)n2)o1	x	x	x	-5.25*	-0.7
CCCc1cc(=O)n2[nH]c(NCc3ccc(Cl)cc3Cl)nc2n1	-0.33	-12.6	1.2	-2.86	11.2
COc1ccc(N2CCN(C(=O)CC(NC(N)=O)c3cccc(Oc4ccccc4)c3)CC2)cc1 (configuration not stated)	-0.25	-16.8	-1.8	-5.52*	2.5
CCC1(C)Cc2c(sc3c2c2ncnn2c2nnc(SCC(=O)NCc4ccco4)n32)CO1 (configuration not stated)	0.85	-2.4	-3.8	3.73*	3.4
O=C(c1ccc(COc2ccccc2Cl)o1)N1CCN(Cc2ccc3c(c2)OCO3)CC1	-1.49	x	x	-4.95*	1.1
CSC1=C(C#N)C(c2ccccc2Cl)C(C(C)=O)=C(C)N1 (configuration not stated)	-3.13*	x	x	-0.647	x
Cc1ccc(CNC(=O)c2nnn(-c3cccc(C)c3)c2N)cc1	0.97	x	x	-5.44*	2.6
CN(C)c1ccc(/C=N/NC(=O)CN(c2cccc(Cl)c2)S(C)(=O)=O)cc1Br	-2.64	2.5	-1.7	-1.05	x
O=C(N/N=C/c1ccco1)c1cc(-c2ccccc2)n[nH]1	-0.22	x	x	-0.713	x
